The values that follow come from PubChem BioAssay (NCATS).

Several values for one entry are separate records, joined by “and”; a condition that tells them apart may be missing. Equal entries are not always repeated. Some compounds were tested as several samples or in several runs, with calls that do not always agree. Activity calls are given as the source filed them. Calls follow the shape of the dose curve; as a rule, active = well fitted inhibition curve with a large enough effect; inconclusive = small, poorly fitted or top-dose-only effect; inactive = no such curve, though single readings can be large or run the other way.
Potency is read from the fitted curve at half-maximal effect.

The assay in a line: qHTS assay for measurement of the activity of small molecule inhibitors on Zika virus induced Caspase-3 activity in human astrocytoma cells (AID 1224859). The note with it: SNB-19 ZIKV-induced caspase-3/7, luminescence, 6 h; series mostly up to 45.7 µM; activity change, negative = inhibition: at the top concentration. The text has this: National Center for Advancing Translational Sciences [NCATS]
Johns Hopkins University School of Medicine
Increase in the Caspase-3 activity indicates an activation of apoptosis cell death pathway caused by Zika virus infection in certain types of neuronal cells including human neural progenitor cells (hNPCs), astrocytes, and astrocytoma cell line (SNB-19). This cell-based caspase-3 activity assay measures the increased caspase-3 activity in the astrocytoma cell line (SNB-19) after a 6-hour Zika virus infection with a luminescence readout. A decrease in the luminescence signal in this assay by small molecule treatment indicates an inhibitory effect of that small molecule on the Zika virus induced caspase-3 activity that may correlate with its effect on reduction of Zika virus caused cell death.
The medium for SNB-19 cells is composed of RPMI 1640 (ATCC, Cat.# 30-2001), 10% fetal bovine serum (FBS) (GE healthcare Life Sciences, Cat.# SH30071.03), and 1% Pen/Strep (Gibco, Cat.# 15140-122). A Caspase-Glo 3/7 assay kit (catalog number G8092; Promega, Madison, WI) was used to detect caspase-3 activity induced by Zika virus infection in human cells. The reagent mixture was reconstituted as described in the protocol from the manufacturer. Polystyrene tissue culture treated and PDL coated white plates were obtained from Greiner Bio-One (Monroe, NC). Cells were seeded in 384- or 1536-well assay plates and cultured at 37 C with 5% CO2 for 16 to 20 hours. The typical cell seeding density in the 1536-well plate assay is 250 cells/well in 3ul medium for SNB-19 cells in tissue culture treated plates. Compounds were added to cells and incubated for one hour before addition of ZIKV solution to cells (2 FFU/cell). After incubation at 37 C with 5% CO2 for 6 hours, the reagent mixture of Caspase-Glo 3/7 assay kit was added to each well, followed by incubation at room temperature for 30 minutes. The luminescence intensity of the assay plates was measured using a ViewLux plate reader (PerkinElmer). Data were normalized by using the cell-containing wells without ZIKV as a negative control (0% induction of caspase 3/7 activity) and wells containing ZIKV infected cells (Caspase-3 activity induced) as a positive control (100% induction of caspase 3 activity). The percentage inhibitions of the increased Caspase-3 activity by small molecule inhibitors were then calculated.
Turning to `O=C(C=Cc1ccc(/C=C/C(=O)Nc2ccc(C3=NCCN3)cc2)cc1)Nc1ccc(C2=NCCN2)cc1`, the “activity change, negative = inhibition” value is 0.842% (inactive).

Regarding `CCOC(=O)C1=C[C@]2(CC)CCCN3CCc4c(n1c1ccccc41)[C@@H]32`, the Potency entry was “inactive”.

Take `Cc1c(C)c2c(c(C)c1O)CCC(C)(COc1ccc(CC3SC(=O)NC3=O)cc1)O2` (stereo not given): the Potency entry is “inactive”.

As for `CC(C)NCC(O)COc1ccc(COCCOC(C)C)cc1` (stereo not given), the Potency result is “inactive”.

`CCC(C)N(C)C(=O)c1cc2ccccc2c(-c2ccccc2Cl)n1` (stereo not given): the Potency entry was “inactive”.

Take `C[C@@H]1CN(Cc2ccc(F)cc2)[C@@H](C)CN1C(=O)c1cc2c(C(=O)C(=O)N(C)C)cn(C)c2cc1Cl`: the “activity change, negative = inhibition” value is 89.6% (inactive).

`Cn1cnc2c(F)c(Nc3ccc(Br)cc3Cl)c(C(=O)NOCCO)cc21`: the “activity change, negative = inhibition” value is 17.4% (inactive).

Turning to `CCc1cncnc1N1CCN(Cc2nc3ccc(C(F)(F)F)cc3[nH]2)CC1`, the “activity change, negative = inhibition” value is -8.9% (inactive).

As to `Cc1cc(C=c2sc3nc4ccccc4n3c2=O)c(C)n1-c1ccccc1`, the “activity change, negative = inhibition” value was -16.8% (inactive).

Regarding `COc1ccc(CC2=NN3C([C@@H](CCc4ccccc4)[C@@H](C)O)=NC(C)C3C(=O)N2)cc1OC` (stereo not given in full), the Potency is 10.5 µM (active).

Regarding `O=C(O)COCCN1CCN(C(c2ccccc2)c2ccc(Cl)cc2)CC1` (stereo not given), the Potency entry is “inactive”.

`Cc1[nH]c(=O)c(C#N)cc1-c1ccncc1`: the Potency result was “inactive”.

Consider `CCCC(CCC)C(=O)O`, for which the Potency result was “inactive”.

For `Cc1oncc1C(=O)Nc1ccc(C(F)(F)F)cc1`, the Potency entry was “inactive and 2.64 µM (active)”.

Take `C[C@]1(c2nc3c(C(N)=O)cccc3[nH]2)CCCN1`: the “activity change, negative = inhibition” value is 12.3% (inactive).

In the case of `CS(=O)(=O)c1ccc(C(=O)Nc2ccc(Cl)c(-c3ccccn3)c2)c(Cl)c1`, the “activity change, negative = inhibition” value was 8.81% (inactive).

On to `CCn1cc(C(=O)O)c(=O)c2cc(F)c(N3CCNC(C)C3)c(F)c21` (stereo not given), for which the Potency result was “inactive”.

For `COc1ccc(C2=N[C@H](c3ccc(Cl)cc3)[C@H](c3ccc(Cl)cc3)N2C(=O)N2CCNC(=O)C2)c(OC(C)C)c1`, the “activity change, negative = inhibition” value is 53.2% (inactive).

With `Clc1ccc(Nc2nnc(Cc3ccncc3)c3ccccc23)cc1`, the Potency entry was “inactive”.

For the compound `C[C@]12CCC(=O)C=C1CC[C@@H]1[C@@H]2[C@@H](O)C[C@@]2(C)[C@H]1CC[C@]2(O)C(=O)CO`, the Potency result is “inactive”.

In the case of `CCCS(=O)(=O)Nc1ccc(F)c(C(=O)c2c[nH]c3ncc(-c4ccc(Cl)cc4)cc23)c1F`, the “activity change, negative = inhibition” value is -5.23% (inactive).

On to `Cc1ccc(-n2nc(C(C)(C)C)cc2NC(=O)Nc2ccc(OCCN3CCOCC3)c3ccccc23)cc1`, for which the Potency result was “inactive”.

On to `CCN(c1ccccc1)c1cc(NC)[n+](C)c(C)n1`, for which the “activity change, negative = inhibition” value is 28.9% (inactive).

Consider `OC(CN1CCC(Cc2ccc(F)cc2)CC1)c1ccc(Cl)cc1` (stereo not given), for which the Potency entry is “inactive”.

For `Nc1nc2[nH]cc(CCc3ccc(C(=O)N[C@@H](CCC(=O)O)C(=O)O)cc3)c2c(=O)[nH]1`, the “activity change, negative = inhibition” value was 17% (inactive).

As to `OC(CCN1CCCCC1)(c1ccccc1)C1CC2C=CC1C2` (stereo not given), the Potency result is “inactive”.

As to `COc1ccc(-c2c(-c3ccc(O)cc3O)n[nH]c2C)cc1`, the “activity change, negative = inhibition” value is 16.5% [at 92.8 µM] (inactive).

As to `O=C1CCCC2=C1C(c1[nH]ncc1Cl)N=C(Nc1nc3ccccc3o1)N2` (stereo not given), the “activity change, negative = inhibition” value is 52.3% (inactive).

For `CCCn1c(=O)c2[nH]c(C34CC5CC3C[C@@H](C5)C4)nc2n(CCC)c1=O`, the “activity change, negative = inhibition” value was 41% (inactive).

With `CCC(C)n1ncn(-c2ccc(N3CCN(c4ccc(OC[C@H]5CO[C@](Cn6cncn6)(c6ccc(Cl)cc6Cl)O5)cc4)CC3)cc2)c1=O` (stereo not given in full), the Potency entry is “inactive”.

As to `COCC(=O)NCC=Cc1ccc2ncnc(Nc3ccc(Oc4ccc(C)nc4)c(C)c3)c2c1`, the “activity change, negative = inhibition” value is 47.9% (inactive).

Consider `CC(C)(Sc1ccc(CCN(CCCCC2CCCCC2)C(=O)NC2CCCCC2)cc1)C(=O)O`, for which the Potency result was “inactive”.

Turning to `Cc1cc([C@@H](C)Nc2ccccc2C(=O)O)c2nc(N3CCOCC3)cc(=O)n2c1`, the “activity change, negative = inhibition” value is 41.7% [at 92.8 µM] (inactive).

For the compound `O=C(O)CCc1ccc(NCc2cccc(Oc3ccccc3)c2)cc1`, the “activity change, negative = inhibition” value is -7.11% (inactive).

In the case of `COc1ccc(-c2ccc3c(N4CCOC[C@H]4C)nc(N4CCOC[C@H]4C)nc3n2)cc1CO`, the “activity change, negative = inhibition” value is -3.96% (inactive).

On to `Cc1ccc(N(CC2=NCCN2)c2cccc(O)c2)cc1`, for which the Potency result was “inactive”.

In the case of `CCn1c(-c2nonc2N)nc2c(C#CC(C)(C)O)ncc(OC[C@H]3CCCNC3)c21`, the “activity change, negative = inhibition” value was 27.1% (inactive).

Regarding `COCCNCCCn1c(C(=O)CF)c(-c2ccc(C)cc2)c2c(N)ncnc21`, the “activity change, negative = inhibition” value is -6.19% (inactive).

Consider `CCOc1ccc(Cc2cc([C@@H]3O[C@H](CO)[C@@H](O)[C@H](O)[C@@H]3O)ccc2Cl)cc1`, for which the “activity change, negative = inhibition” value is 49.1% (inactive).

With `c1ccc(-c2nn3c(c2-c2ccnc4cc(OCCN5CCOCC5)ccc24)CCC3)nc1`, the “activity change, negative = inhibition” value was -13.8% (inactive).
